# Experimental data published in PubChem BioAssay (NCI).
# The panel holds about 83,000 compounds, 20% with a hit somewhere; the sample as a whole holds those more often.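 A percent growth of 40 corresponds to 60% growth inhibition; 0 means no net growth; -100 means all cells died. Active threshold: below 10.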 Values without a mark were called inactive. Active and inactive are the calls of the source.
# Assays:
# Test in all cases: NCI-60 one-dose screen, 48 h (100 = growth as untreated, 0 = no growth, -100 = all killed)
# Details in all cases: 10 µM unless noted
# [1] = tested on: HCT-15 colon
# [2] = tested on: HT29 colon
# [3] = tested on: SNB-75 CNS
# [4] = tested on: SNB-19 CNS
# [5] = tested on: PC-3 prostate
# [6] = tested on: SK-MEL-5 melanoma
# [7] = tested on: UACC-62 melanoma
# [8] = tested on: LOX IMVI melanoma
# [9] = tested on: SK-MEL-28 melanoma
# [10] = tested on: SK-MEL-2 melanoma
# [11] = tested on: EKVX NSCLC
# [12] = tested on: SN12C renal
# [13] = tested on: UO-31 renal
# [14] = tested on: TK-10 renal
# [15] = tested on: ACHN renal
# [16] = tested on: CAKI-1 renal
# [17] = tested on: A498 renal
# [18] = tested on: CCRF-CEM leukemia
# [19] = tested on: MOLT-4 leukemia
# [20] = tested on: U251 CNS
Compound,growth [1],growth [2],growth [3],growth [4],growth [5],growth [6],growth [7],growth [8],growth [9],growth [10],growth [11],growth [12],growth [13],growth [14],growth [15],growth [16],growth [17],growth [18],growth [19],growth [20] [%]
O=C1c2cc3c(cc2-c2c1c1cc(F)c(F)cc1c(=O)n2CCCn1ccnc1)OCO3,4.66% (active),3.52% (active),24.4%,15.7%,9.43% (active),-74.9% (active),-61.4% (active),-20.4% (active),34.8%,-11.2% (active),30.9%,-1.14% (active),-23.7% (active),29.8%,-55.7% (active),3.03% (active),-74.1% (active),7.04% (active),-14.3% (active),–
C=CC(=O)Nc1cccc(-c2nc(SC)nc(Nc3cccc(OC)c3)c2C#N)c1,52.5%,56.9%,18%,66.9%,53.1%,77%,78.1%,72.1%,87%,71.2%,72%,44.6%,42.3%,78.9%,45.7%,44.9%,9.73% (active),57.5%,–,–
COc1cccc(-c2nc3sccn3c2-c2ccnc(NCCNS(=O)(=O)c3ccc(F)cc3)c2)c1,17.2%,24%,22.9%,50.5%,16.3%,-53.1% (active),-9.01% (active),25.1%,45.2%,21.3%,28.2%,27.1%,16.7%,46.5%,13%,18.4%,18.2%,14.2%,7.99% (active),–
O=C(COc1cccc(/C=C2\CSc3ccccc3C2=O)c1)Nc1nccs1,75.5%,15.9%,22.2%,79.5%,–,–,64.1%,-100% (active),-0.13% (active),–,25.5%,89.4%,60.1%,70%,69.9%,78.1%,–,4.26% (active),-51.1% (active),41.8
O=C1/C(=C/c2cn(-c3ccccc3)nc2-c2ccccc2)SC(=S)N1CCc1ccccc1,106%,104%,71.9%,99%,100%,101%,98%,99.3%,118%,108%,96.6%,98.6%,88.5%,106%,104%,85.2%,95.7%,102%,99.4%,–
Cc1nc(/N=C(\N)NC(=O)Nc2cccc([N+](=O)[O-])c2)sc1C,30.1%,42.8%,58.3%,90.1%,77.1%,91.1%,63.1%,71.7%,80.5%,88.1%,77.3%,86.9%,83%,110%,92%,58.3%,57.2%,69.1%,51.5%,–
C=C(C)[C@@H]1CC[C@]2(C(=O)OC)CC[C@]3(C)[C@H](CC[C@@H]4[C@@]5(C)C/C(=C/c6ccc(OC)cc6)C(=O)C(C)(C)[C@@H]5CC[C@]43C)[C@@H]12,59.6%,32.1%,75.7%,108%,84.9%,95.8%,99.7%,79.6%,102%,104%,84.7%,84.9%,79.7%,107%,90.5%,90.5%,93.7%,58.8%,58.3%,–
COc1cc2nc(N3CCCC3)nc(Nc3ccccc3)c2cc1OC,-42.6% (active),-71% (active),99.5%,49.9%,29.4%,-97.8% (active),-76.1% (active),-92.6% (active),-91.3% (active),-52.5% (active),28.3%,-53.5% (active),-53.5% (active),16.5%,-11.2% (active),-19% (active),40.6%,-11.4% (active),-24.7% (active),–
CSc1nc(Nc2cccc(NC(=O)/C(C#N)=C/c3c(Cl)cccc3Cl)c2)c(C#N)c(-c2cccc([N+](=O)[O-])c2)n1,28.9%,49.2%,47.5%,72.5%,45.1%,49.6%,33.2%,2.43% (active),76.7%,52.8%,56.7%,44.6%,33.7%,99.6%,57.9%,24.5%,73.5%,43.3%,23.9%,–
C=C(C)[C@@H]1CC[C@]2(C(=O)OC)CC[C@]3(C)[C@H](CC[C@@H]4[C@@]5(C)C/C(=C/c6cccc(I)c6)C(=O)C(C)(C)[C@@H]5CC[C@]43C)[C@@H]12,99.3%,107%,89.2%,94%,96%,99%,96.5%,91.9%,104%,103%,94.6%,101%,85.2%,101%,90.8%,82%,116%,97.9%,95.8%,–
Cc1cc(N2CCOCC2)nc(NCc2cc(Nc3ccnc4cc(Cl)ccc34)ccc2F)n1,-81.9% (active),-28.5% (active),-20.3% (active),-22.9% (active),-30% (active),-98.3% (active),-83.6% (active),-68.4% (active),-73.1% (active),-61.6% (active),9.33% (active),-72.7% (active),-50.8% (active),-14.7% (active),-12.9% (active),3.58% (active),-57.8% (active),-10.4% (active),–,–
CSc1nc(NCCN2CCOCC2)c(C#N)c(-c2cccc([N+](=O)[O-])c2)n1,97.4%,106%,62.8%,95.2%,97.4%,99.3%,87.4%,95.9%,103%,109%,87.3%,95.7%,82.5%,135%,93.7%,86.4%,55.7%,102%,98%,–
COc1cccc(-c2nc3sccn3c2-c2ccnc(NCCCNS(=O)(=O)c3cccc(F)c3)c2)c1,13.7%,38.7%,29.3%,55%,13.6%,-31.2% (active),-32.7% (active),23.7%,42.6%,7.47% (active),31%,28.5%,11.4%,61.1%,20.7%,19.7%,64.4%,9.96% (active),3.29% (active),–
O=C(COc1ccc(/C=C2\COc3ccccc3C2=O)cc1)Nc1nccs1,72.6%,39.1%,84.6%,88.2%,–,–,96.4%,63.2%,86.5%,72.8%,102%,114%,73.2%,88.7%,94.1%,103%,–,7.16% (active),–,73
N#CCCN=Nc1c(O)[nH]c2ccc(F)cc12,101%,110%,62.7%,101%,95.2%,99.5%,102%,94.5%,107%,101%,90.9%,101%,80.6%,108%,103%,84.8%,75.8%,107%,103%,–
Cc1nc2ccccc2n1C(=O)C[C@@H]1NC(=S)NC1=O,93%,105%,74.1%,98.3%,105%,100%,97.1%,95.3%,99.2%,113%,93.6%,103%,78.3%,90.9%,96.5%,91.5%,94.9%,109%,100%,–
